Data reported in PMC5540273 (PLoS ONE, 2017).

Experiments:
Conditions in all cases: concentration: 1 μM, replicates: in singlicate; n = 1
PAK1 = system: PAK1
PAK2 = system: PAK2
PAK3 = system: PAK3
PAK4 = system: PAK4
PAK6 = system: PAK6
PAK7 = system: PAK7
PCTK1 = system: T1, PCTK1
T1 construct: gene CDK16

PCTK2 = system: T2, PCTK2
T2 construct: gene CDK17

PCTK3 = system: T3, PCTK3
T3 construct: gene CDK18

PDGFRA = system: PDGFRA
PDGFRB = system: PDGFRB
PDPK1 = system: PDPK1
PFTAIRE2 = system: PFTAIRE2
PFTK1 = system: T4, PFTK1
T4 construct: gene CDK14

PHKG1 = system: PHKG1
PHKG2 = system: PHKG2
PIK3C2B = system: PIK3C2B
PIK3C2G = system: PIK3C2G
PIK3CA = system: PIK3CA
PIK3CB = system: PIK3CB
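Note: KINOMEscan kinase panel screen.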

SMILES | %Inh (PAK1) | %Inh (PAK2) | %Inh (PAK3) | %Inh (PAK4) | %Inh (PAK6) | %Inh (PAK7) | %Inh (PCTK1) | %Inh (PCTK2) | %Inh (PCTK3) | %Inh (PDGFRA) | %Inh (PDGFRB) | %Inh (PDPK1) | %Inh (PFTAIRE2) | %Inh (PFTK1) | %Inh (PHKG1) | %Inh (PHKG2) | %Inh (PIK3C2B) | %Inh (PIK3C2G) | %Inh (PIK3CA) | %Inh (PIK3CB)
Cl.Cn1ccc(-c2cccc(Nc3ccnc4cc(-c5nccs5)ccc34)c2)n1 [GW525701] | 0% | 0% | 18% | 0% | 0% | 100% | 0% | 0% | 30% | 0% | 40% | 0% | 0% | 5% | 0% | 0% | 0% | 0% | 0% | 0%
Cl.c1ccc(Cn2ncc3cc(Nc4ncnc5ccccc45)ccc32)cc1 [GW273749] | 5% | 0% | 0% | 0% | 15% | 6% | 0% | 0% | 23% | 0% | 0% | 0% | 20% | 14% | 0% | 0% | 16% | 0% | 0% | 7%
Nc1nccc2scc(-c3ccc4c(c3)CCN4C(=O)Cc3cc(F)ccc3F)c12 [GSK2587663] | 1% | 0% | 19% | 0% | 0% | 0% | 0% | 0% | 20% | 0% | 35% | 0% | 15% | 15% | 4% | 0% | 0% | 0% | 0% | 0%
C[C@H]1CC[C@@H](C(=O)Nc2ccccc2)CN1c1cc(-c2ccc3c(N)n[nH]c3c2)nc(N)n1 [GSK2283293] | 0% | 3% | 0% | 0% | 0% | 0% | 0% | 0% | 12% | 0% | 11% | 25% | 15% | 11% | 0% | 0% | 0% | 0% | 0% | 0%
O=C(Nc1n[nH]c2nc(-c3ccco3)c(Br)cc12)c1ccc(CN2CCCC2)cc1.O=C(O)[C@H](O)[C@@H](O)C(=O)O [SB-742352] | 0% | 7% | 0% | 0% | 0% | 0% | 0% | 11% | 0% | 50% | 99.7% | 0% | 5% | 0% | 0% | 0% | 0% | 0% | 0% | 0%
FC(F)(F)c1ccc(-c2nn3ncccc3c2-c2ccnc(Nc3cccc(C(F)(F)F)c3)n2)cc1 [GW828205] | 37% | 30% | 0% | 7% | 20% | 0% | 0% | 0% | 0% | 0% | 9% | 0% | 0% | 48% | 9% | 0% | 0% | 0% | 0% | 0%
COC(=O)c1cccc(NC(=O)NCCNc2ccnc(Nc3ccc(F)cc3)n2)c1 [GSK1379883] | 0% | 0% | 0% | 0% | 0% | 0% | 0% | 0% | 0% | 0% | 51% | 5% | 9% | 18% | 0% | 0% | 4% | 0% | 9% | 0%
Clc1cc(Nc2ncnc3cc[nH]c23)ccc1OCc1ccccn1 | 10% | 29% | 39% | 10% | 29% | 7% | 2% | 19% | 19% | 29% | 38% | 0% | 5% | 10% | 0% | 0% | 15% | 43% | 8% | 15%
CCc1nc(-c2cccc(N(C)S(=O)(=O)c3ccccc3)c2)c(-c2ccnc(Nc3ccc(N4CCN(C(C)=O)CC4)nc3)n2)s1 [GSK1645895] | 6% | 0% | 0% | 0% | 5% | 5% | 8% | 24% | 4% | 14% | 32% | 0% | 25% | 20% | 0% | 0% | 0% | 0% | 0% | 0%
Fc1cccc(COc2ccc(Nc3ncnc4sc(-c5ccc[nH]5)cc34)cc2Cl)c1 [GW707818] | 6% | 5% | 0% | 6% | 11% | 12% | 0% | 22% | 0% | 0% | 19% | 5% | 22% | 23% | 0% | 12% | 0% | 7% | 0% | 1%
Cn1ccc2ncnc(Nc3ccc(Oc4cccc(Cl)c4)c(Cl)c3)c21 | 18% | 0% | 9% | 19% | 0% | 0% | 24% | 26% | 0% | 26% | 4% | 22% | 24% | 0% | 0% | 10% | 0% | 28% | 10% | 60%
O=C(Nc1ccccc1)Nc1ccc(Oc2ccc3nccn3n2)cc1 | 0% | 8% | 0% | 0% | 0% | 0% | 0% | 2% | 0% | 83% | 99% | 0% | 0% | 0% | 0% | 5% | 0% | 0% | 0% | 0%
O=C(NCCCN1CCCC1=O)c1cnc(NCc2cc(Cl)ccc2Cl)nc1NC1CCNCC1 | 5% | 0% | 0% | 3% | 0% | 0% | 0% | 0% | 10% | 0% | 0% | 7% | 0% | 7% | 0% | 1% | 0% | 0% | 0% | 0%
Fc1ccc(Nc2nccc(-c3c(-c4ccc(Cl)cc4)nn4ncccc34)n2)cc1F [GW829058] | 21% | 24% | 15% | 27% | 34% | 14% | 23% | 0% | 13% | 19% | 44% | 12% | 4% | 10% | 7% | 0% | 6% | 29% | 25% | 50%
Nc1n[nH]c2nnc(-c3ccccc3)cc12 [SB-517389] | 12% | 8% | 0% | 0% | 0% | 2% | 7% | 20% | 15% | 0% | 5% | 0% | 17% | 24% | 0% | 1% | 0% | 0% | 0% | 0%
CN1CCC(n2cnc(-c3ccc(F)cc3)c2-c2ccnc(NC3CCNCC3)n2)CC1 [SB-229482] | 0% | 14% | 13% | 8% | 11% | 10% | 0% | 0% | 10% | 11% | 29% | 0% | 17% | 0% | 0% | 16% | 0% | 0% | 0% | 37%
Cc1ccc(NC(=O)c2cccc(C#N)c2)cc1-c1ccc(C(=O)Nc2ccncc2)cc1 [GSK1398463] | 16% | 21% | 0% | 0% | 0% | 1% | 2% | 0% | 18% | 86% | 100% | 17% | 13% | 27% | 2% | 0% | 5% | 4% | 6% | 0%
Nc1nc(-c2ccc3c(N)n[nH]c3c2)cc(N2CCC[C@@H](C(=O)Nc3ccccc3)C2)n1.O=C(O)C(F)(F)F.O=C(O)C(F)(F)F [GSK2288359] | 2% | 0% | 27% | 0% | 0% | 6% | 14% | 8% | 0% | 15% | 31% | – | 18% | 16% | 0% | 2% | 1% | 42% | 4% | 0%
CS(=O)(=O)CCNCc1nc(-c2ccc3ncnc(Nc4ccc(OCc5cccc(F)c5)c(Cl)c4)c3c2)cs1.Cl [GW583340] | 19% | 9% | 0% | 0% | 0% | 7% | 3% | 16% | 10% | 0% | 12% | 0% | 12% | 16% | 0% | 0% | 37% | 0% | 0% | 0%
COc1ccc(Nc2nccc(N3CCC(NC(=O)c4cccc(NC(C)=O)c4)C3)n2)cc1 (centres unmarked) [GSK1379732] | 0% | 0% | 0% | 0% | 0% | 6% | 0% | 10% | 1% | 0% | 20% | 10% | 17% | 36% | 0% | 1% | 0% | 0% | 0% | 9%
CCC(CC)(CC)n1cnc2c(N)ncnc21 [SKF-97620] | 10% | 51% | 14% | 0% | 0% | 10% | 2% | 0% | 0% | 24% | 0% | 0% | 0% | 0% | 0% | 0% | 0% | 9% | 6% | 27%
